Consider 27 compounds from PubChem BioAssay.

The experiment is described as follows: mitochondrial membrane potential change in A549 cells, profiling panel, cell-based, JC-1 fluorescence, basal, 24 h, 100 nL (AID 1138).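 Also: A549 lung adenocarcinoma cells under basal conditions with no added stimulus; test concentration not given here.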 To be noted: higher = more signal.
In the case of `CC(C)C[C@H]1NC(=O)[C@@H](C)NC(=O)[C@@]23C(=O)N[C@@H](Cc4ccccc4)C2[C@H](C)[C@@]2(C)O[C@H]2C3/C=C/C/C=C\CNC1=O` (some centres not stated), the z-score is -0.0228.
Turning to `N#Cc1ccc(C(O)C2C=CC3C(=O)N(c4ccccc4)C(=O)C3N2Nc2ccc([N+](=O)[O-])cc2)cc1` (configuration not stated), the z-score was -2.34.
Next, `CN(C)CCCC[C@@H]1NC(=O)[C@@H]2C[C@H](C(=O)NCc3ccc(F)cc3)[C@H](c3ccc(O)cc3)N2C1=O`: 0.0539; `CC(=O)c1ccc(C(O)C2C=CC3C(=O)N(C)C(=O)C3N2NC(=O)OC(C)(C)C)cc1` (configuration not stated): -0.082; `CO[C@H]1O[C@H](CO)[C@@H](OC(=O)Nc2ccc3c(c2)OCO3)[C@@H]2OC(=O)[C@@H](Cc3ccccc3)C/C=C/C[C@H](Cc3ccccc3)C(=O)O[C@@H]12`: 2.76.
Next, `O=C1NC(=O)C2C1C=CC(C(O)c1cccc(O)c1)N2Nc1ccc(Cl)cc1Cl` (configuration not stated): -0.812; `Cc1ccc(S[C@]2(C(=O)NCCCN(C)C)CC(=O)N(Cc3ccccc3Cl)[C@@H]2c2ccc(CO)cc2I)cc1`: 0.935.
Consider `O=c1cccc(-c2ccccc2C(F)(F)F)o1`, for which the z-score is -0.074.
The figure for `COCCOC(=O)N1C(=O)[C@@]2(c3cc(C#CCC(C(=O)OC)C(=O)OC)ccc31)[C@H](c1ccc(OCCO)cc1)N1[C@H](c3ccccc3)[C@H](c3ccccc3)OC(=O)[C@H]1[C@@H]2C(=O)N1CCCCCCC1` is -0.83.
Turning to `C[C@H]1NC(=O)C([C@@H](C)OCc2ccccc2)NC(=O)[C@@]23C(=O)N[C@@H](Cc4ccccc4)C2[C@H](C)[C@@]2(C)O[C@H]2C3/C=C/C/C=C\CNC1=O` (some centres not stated), the z-score stood at 0.919.
For `COCC(=C=CC[C@@H](O)c1cccc(OCCO)c1)C[C@@H](O)COCc1ccccc1`, the z-score was found to be 0.806.
On to `C=C(CCCC)C(=O)CC[C@H](OC(C)=O)c1ccccc1OCCO`, for which the z-score is -0.012.
With `CCC[C@@H]1C=C(C(=O)OCC)[C@H](c2ccccc2)N1S(=O)(=O)c1ccc(C)cc1`, the z-score was found to be 2.03.
The figure for `COCCOC(=O)N1C(=O)[C@@]2(c3cc(C#CC4(O)CCCCCC4)ccc31)[C@H](C(=O)N1CCc3cc(OC)c(OC)cc3C1)[C@H]1C(=O)O[C@H](c3ccccc3)[C@H](c3ccccc3)N1[C@@H]2c1ccc(O)cc1` is -0.791; for `Cc1ccc(F)cc1S(=O)(=O)N[C@@H]1CCN(Cc2ccc3c(c2)OCO3)C1` it is 1.32; for `COCCOC(=O)N1C(=O)[C@@]2(c3cc(C#CC4(O)CCCCCC4)ccc31)[C@H](c1ccc(OCCO)cc1)N1[C@H](c3ccccc3)[C@H](c3ccccc3)OC(=O)[C@H]1[C@@H]2C(=O)N1CCCCCCC1` it is -1.31.
`CC(c1ccccc1)C(O)C1C=CC2C(=O)N(c3ccccc3)C(=O)C2N1Nc1ccc(C#N)cc1` (configuration not stated): the z-score came to 1.03.
Take `COC(=O)C(CC#Cc1ccc2c(c1)[C@]1(C(=O)N2)[C@H](c2ccc(O)cc2)N2[C@H](c3ccccc3)[C@H](c3ccccc3)OC(=O)[C@H]2[C@@H]1C(=O)N1CCc2cc(OC)c(OC)cc2C1)C(=O)OC`: the z-score was -0.654.
`C[N+](C)(C)CCCCCCNC(=O)[C@H]1C[C@H]2C(=O)NCC(=O)N2[C@H]1c1cccc(OCCO)c1`: the z-score is -0.883.
For `COC(=O)c1c(CC[C@@H](CO)NC(=O)N[C@@H](Cc2ccccc2)Cn2cc(-c3cncn3C)nn2)oc(C(C)=O)c1C(=O)OC`, the z-score is -0.691.
With `O=C1O[C@@H](c2ccccc2)[C@@H](c2ccccc2)N2[C@@H](c3ccc(O)cc3)[C@]3(C(=O)Nc4ccc(C#CC5=CCCCC5)cc43)[C@@H](C(=O)N3CCCCCCC3)[C@H]12`, the z-score was found to be 1.26.
In turn, `COC(=O)C1=CC(CCCO)=CC(C2CC2)N(Cc2cccc(OC(F)(F)F)c2)C=C1C(=O)OC` (configuration not stated) yielded a z-score of 1.1.
In the case of `COCCOC(=O)N1C(=O)[C@@]2(c3cc(C#CCC(C(=O)OC)C(=O)OC)ccc31)[C@H](C(=O)N1CCCCCCC1)[C@H]1C(=O)O[C@H](c3ccccc3)[C@H](c3ccccc3)N1[C@@H]2c1ccccc1OCCO`, the z-score was -1.49.
The figure for `COCCOC(=O)N1C(=O)[C@@]2(c3cc(C#CCCO)ccc31)[C@H](c1ccccc1OCCO)N1[C@H](c3ccccc3)[C@H](c3ccccc3)OC(=O)[C@H]1[C@@H]2C(=O)N1CCc2cc(OC)c(OC)cc2C1` is -0.0868; for `COC(=O)[C@@H]1N=C(c2ccc(OCCCO)cc2)O[C@@H]1c1ccccc1CN=[N+]=[N-]` it is 0.22.
For `COC(=O)[C@H](Cc1ccc(O)cc1)N1CC2=CCCC=C[C@@H]2[C@H]1[C@H](O)Cc1ccccc1`, the z-score is -0.934.
Next, `C=CC[C@@]1(C(=O)N(C)C)N=C(c2ccc(OCCCO)cc2)O[C@@H]1c1ccccc1`: -0.324.
